# Inconclusive results are not listed. Some compounds were tested as several samples or in several runs, with calls that do not always agree. Active and inactive are the calls of the source. Rule for the calls, unless noted: active = hit-call score of the fitted dose curve at least 0.9, where 1 is the maximum; inconclusive = response in the unintended direction; inactive = score below 0.9.
# Test system: SRD5A2 (gene 6716)
# Test: CCTE_Deisenroth_5AR_NBTE_ratio: CCTE's 5alpha-reductase NanoBRET Target Engagement Assay - Ratio, Deisenroth Lab (AID 2284322; active = hit-call score of the fitted dose curve at least 0.9, where 1 is the maximum; inactive = score below 0.9)
# Conditions: actives raise or lower the signal
# In short: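 SRD5A2-NanoLuc HEK293T; cmpd 10 nM-29.9 uM, 3 h preinc + testosterone tracer 2 h; NanoBRET ratio 650/460; bidirectional fit vs DMSO.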
row,SMILES,outcome
1,CC1(C)CCC(=Cc2ccc(Cl)cc2)C1(O)Cn1cncn1 (stereo unspecified),inactive
2,O=C1C2CC=CCC2C(=O)N1SC(Cl)(Cl)Cl (stereo unspecified),inactive
3,Cc1ccc(N=CN(C)C=Nc2ccc(C)cc2C)c(C)c1,inactive
4,COP(=S)(OC)SCn1nnc2ccccc2c1=O,inactive

# Test system: not listed separately
# Test: TAMU_PeakParms_SingleDonor1434_Asystole: Texas A&M University (TAMU) 1.5-hr Human Induced Pluripotent Stem Cell (iPSC)-derived Cardiomyocytes Calcium (Ca+2) Flux Assay for Cardiotoxicity: Asystole (quiescence of beating) (AID 2284328)
# Conditions: not given
# In short: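 Donor 1434 iPSC-cardiomyocytes exposed 90 min at 37C, 5% CO2, to 0.2, 1, 10 and 100 uM in 0.5% DMSO. Ca2+ dye fluorescence gave average peak frequency; POD is EC95, a 95% beat-rate drop versus controls.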
row,SMILES,outcome
1,CCCCC(C#N)(Cn1cncn1)c1ccc(Cl)cc1 (stereo unspecified),inactive
2,O=C1C2CC=CCC2C(=O)N1SC(Cl)(Cl)Cl (stereo unspecified),inactive
3,CNC(=O)Oc1cccc2ccccc12,inactive

# Test system: not listed separately
# Test: CCTE_Mundy_HCI_iCellGluta_NOG_NeuriteCount: CCTE's Neurite Outgrowth Assay in iCellGluta cells for Neurite Count, Mundy Lab (AID 2284342);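 note: chemical exposure about 48 hours starting 2 hours after plating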
# Conditions: not given
SMILES,outcome,AC50
CN/C(=N\[N+](=O)[O-])NCc1cnc(Cl)s1,inactive,
Cc1c(COC(=O)[C@@H]2[C@H](/C=C(\Cl)C(F)(F)F)C2(C)C)cccc1-c1ccccc1,,10.6 µM (active)
CS(=O)(=O)c1ccc(C(=O)C2C(=O)CCCC2=O)c([N+](=O)[O-])c1,inactive,
N#CN=C1SCCN1Cc1ccc(Cl)nc1,inactive,
CS(=O)(=O)c1cc(C(F)(F)F)ccc1C(=O)c1cnoc1C1CC1,inactive,
O=C(Nc1ccccc1-c1ccc(Cl)cc1)c1cccnc1Cl,inactive,38.3 µM (active)
CCNC(=O)NC(=O)C(C#N)=NOC,inactive,
CO/N=C(/C1=NOCCO1)c1ccccc1Oc1ncnc(Oc2ccccc2Cl)c1F,,24.4 µM (active)
COC(=O)N(C(=O)N1CO[C@@]2(C(=O)OC)Cc3cc(Cl)ccc3C2=N1)c1ccc(OC(F)(F)F)cc1,inactive,
CNC(=O)Oc1cccc2ccccc12,inactive,
C=C(C)CN(CC)c1c([N+](=O)[O-])cc(C(F)(F)F)cc1[N+](=O)[O-],,26.5 µM (active)
CC(C)(C)C(=O)C(Oc1ccc(Cl)cc1)n1cncn1 (stereo unspecified),inactive,
CCSC(=O)N1CCCCCC1,inactive,
COP(=S)(OC)SCn1nnc2ccccc2c1=O,,24.4 µM (active)

# Test system: not listed separately
# Test: CCTE_Deisenroth_H295R-HTRF_384WELL_ESTRADIOL: CCTE's H295R-HTRF Assay Evaluation of Estradiol Concentration, Deisenroth Lab (AID 2284361; active = hit-call score of the fitted dose curve at least 0.9, where 1 is the maximum; inactive = score below 0.9)
# Conditions: actives raise or lower the signal
# In short: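 Estradiol secreted into medium by H295R adrenocortical cells, quantified by HTRF after 48 h dosing over a nine-point 0.001 - 100 uM final range; gain or loss versus DMSO. Parallel ATP-luminescence viability readout; n=5 experiments.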
row,SMILES,outcome
1,CCCCC(C#N)(Cn1cncn1)c1ccc(Cl)cc1 (stereo unspecified),inactive
2,CC(C)(C)C(=O)C(Oc1ccc(Cl)cc1)n1cncn1 (stereo unspecified),inactive
3,CCSC(=O)N1CCCCCC1,inactive

# Test system: not listed separately
# Test: CCTE_Deisenroth_H295R-HTRF_384WELL_TESTOSTERONE: CCTE's H295R-HTRF Assay Evaluation of Testosterone Concentration, Deisenroth Lab (AID 2284373; active = hit-call score of the fitted dose curve at least 0.9, where 1 is the maximum; inactive = score below 0.9)
# Conditions: actives raise or lower the signal
# In short: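 Testosterone secreted into medium was quantified by direct HTRF immunoassay after a 48 h treatment of H295R adrenocortical cells (nine concentrations, 0.001–100 uM final). Gain or loss fitted relative to DMSO; CellTiter-Glo viability read on same plates.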
SMILES,outcome,AC50
CCCCC(C#N)(Cn1cncn1)c1ccc(Cl)cc1 (stereo unspecified),inactive,
CC(C)(C)C(=O)C(Oc1ccc(Cl)cc1)n1cncn1 (stereo unspecified),,8.94 µM (active)
CCSC(=O)N1CCCCCC1,inactive,

# Test system: not listed separately
# Test: CCTE_Deisenroth_H295R-HTRF_384WELL_CTOX: Cytotoxicity Assessment in CCTE's H295R-HTRF Assay, Deisenroth Lab (AID 2284380)
# Conditions: not given
# In short: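 Luminescent ATP viability readout (CellTiter-Glo 2.0), multiplexed on plates used for hormone sampling, after 48 h chemical exposure. Human H295R cells; final concentrations 0.001–100 uM in nine steps, technical triplicates, five experiments; DMSO baseline.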
row,SMILES,outcome
1,CCCCC(C#N)(Cn1cncn1)c1ccc(Cl)cc1 (stereo unspecified),inactive
2,CC(C)(C)C(=O)C(Oc1ccc(Cl)cc1)n1cncn1 (stereo unspecified),inactive
3,CCSC(=O)N1CCCCCC1,inactive

# Reference: PubChem BioAssay (EPA / NIEHS)
